In PubChem BioAssay AID1159580 (chemical genetic matrix, 2015):
The whole screen tested about 5,500 compounds, of which about 2,000 (36%) were called active. Roughly 18% stayed inconclusive and do not appear here. Rule as the data show it: active = normalized growth mostly below about 0.91 (no sharp cut-off); inconclusive = no clear call, values can overlap the other calls; inactive = mostly above about 0.92. Some of the results follow.

Test: chemical genetic growth profiling, strain panel (AID 1159580);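 also: tested at 20 µM; growth read once vehicle control cultures reached saturation at 30 °C; 1 = growth at the plate median or of vehicle wells; lower values mean less growth of the strain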
Settings: growth OD
[1] = S. cerevisiae deletion strains, locus YCL061C, strain MRC1, hits give low values
[2] = S. cerevisiae deletion strains, locus YHR030C, strain SLT2, hits give low values
[3] = S. cerevisiae deletion strains, locus YJL187C, strain SWE1, hits give low values

Measured: normalized growth

Cc1nn(Cc2ccccc2Cl)c(=N)s1
inactive: S. cerevisiae deletion strains, locus YAL013W, strain DEP1, hits give low values 1.01 | S. cerevisiae deletion strains, locus YBR229C, strain ROT2, hits give low values 0.999 | [1] 0.992 | S. cerevisiae deletion strains, locus YDL101C, strain DUN1, hits give low values 0.991 | S. cerevisiae deletion strains, locus YDL134C, strain PPH21, hits give low values 0.978 | S. cerevisiae deletion strains, locus YDR150W, strain NUM1, hits give low values 0.971 | S. cerevisiae deletion strains, locus YEL061C, strain CIN8, hits give low values 1.02 | S. cerevisiae deletion strains, locus YGR078C, strain PAC10, hits give low values 0.997 | S. cerevisiae deletion strains, locus YGR229C, strain SMI1, hits give low values 0.985 | [2] 0.959 | S. cerevisiae deletion strains, locus YHR087W, strain rtc3, hits give low values 0.972 | [3] 0.995 | S. cerevisiae deletion strains, locus YJR043C, strain POL32, hits give low values 0.991 | S. cerevisiae deletion strains, locus YJR075W, strain HOC1, hits give low values 0.99 | S. cerevisiae deletion strains, locus YLR039C, strain RIC1, hits give low values 0.939 | S. cerevisiae deletion strains, locus YLR058C, strain SHM2 (second series), hits give low values 1.01 | S. cerevisiae deletion strains, locus YLR085C, strain ARP6, hits give low values 1.03 | S. cerevisiae deletion strains, locus YLR262C, strain YPT6, hits give low values 0.954 | S. cerevisiae deletion strains, locus YML094W, strain GIM5, hits give low values 1.04 | S. cerevisiae deletion strains, locus YMR219W, strain ESC1, hits give low values 0.998 | S. cerevisiae deletion strains, locus YMR263W, strain SAP30, hits give low values 1 | S. cerevisiae deletion strains, locus YMR307W, strain GAS1, hits give low values 0.981 | S. cerevisiae deletion strains, locus YNL153C, strain GIM3, hits give low values 1.02 | S. cerevisiae deletion strains, locus YNL298W, strain CLA4 (second series), hits give low values 0.932 | S. cerevisiae deletion strains, locus YNL322C, strain KRE1, hits give low values 0.985 | S. cerevisiae deletion strains, locus YNR030W, strain Alg12, hits give low values 0.988 | S. cerevisiae deletion strains, locus YOL006C, strain TOP1, hits give low values 0.939 | S. cerevisiae deletion strains, locus YPL055C, strain LGE1, hits give low values 1.06 | S. cerevisiae deletion strains, locus YPL241C, strain CIN2, hits give low values 0.993 | S. cerevisiae deletion strains, locus YPR135W, strain CTF4, hits give low values 0.972 | S. cerevisiae strains, strain wild type, hits give low values 0.96

Clc1ccccc1CN1CCc2sccc2C1
inactive: S. cerevisiae deletion strains, locus YAL021C, strain ccr4, hits give low values 1.01 | S. cerevisiae deletion strains, locus YAL026C, strain drs2, hits give low values 1.01 | S. cerevisiae deletion strains, locus YAL030W, strain snc1, hits give low values 1.01 | S. cerevisiae deletion strains, locus YBL061C, strain skt5, hits give low values 1 | S. cerevisiae deletion strains, locus YBR009C, strain hhf1, hits give low values 1.01 | S. cerevisiae deletion strains, locus YBR023C, strain chs3, hits give low values 1.01 | S. cerevisiae deletion strains, locus YBR171W, strain sec66, hits give low values 1.02 | S. cerevisiae deletion strains, locus YBR231C, strain swc5, hits give low values 1.02 | S. cerevisiae deletion strains, locus YBR279W, strain paf1, hits give low values 1.02 | S. cerevisiae deletion strains, locus YCL011C, strain gbp2, hits give low values 1.01 | S. cerevisiae deletion strains, locus YCL016C, strain dcc1, hits give low values 1.01 | [1] 1.01 | S. cerevisiae deletion strains, locus YCL069W, strain vba3, hits give low values 1.01 | S. cerevisiae deletion strains, locus YCR088W, strain abp1, hits give low values 1 | S. cerevisiae deletion strains, locus YDL005C, strain med2, hits give low values 1.03 | S. cerevisiae deletion strains, locus YDL040C, strain nat1, hits give low values 1.01 | S. cerevisiae deletion strains, locus YDR001C, strain nth1, hits give low values 1.01 | S. cerevisiae deletion strains, locus YDR069C, strain doa4, hits give low values 1 | S. cerevisiae deletion strains, locus YDR137W, strain rgp1, hits give low values 0.879 | S. cerevisiae deletion strains, locus YDR159W, strain sac3, hits give low values 1.03 | S. cerevisiae deletion strains, locus YDR195W, strain ref2 1.05 | S. cerevisiae deletion strains, locus YDR297W, strain sur2, hits give low values 1.01 | S. cerevisiae deletion strains, locus YDR334W, strain swr1, hits give low values 1.01 | S. cerevisiae deletion strains, locus YDR335W, strain msn5, hits give low values 1.01 | S. cerevisiae deletion strains, locus YDR392W, strain spt3, hits give low values 0.77 | S. cerevisiae deletion strains, locus YEL003W, strain gim4, hits give low values 1.01 | S. cerevisiae deletion strains, locus YEL037C, strain rad23, hits give low values 0.985 | S. cerevisiae deletion strains, locus YEL061C, strain CIN8 (second series), hits give low values 1 | S. cerevisiae deletion strains, locus YER015W, strain faa2, hits give low values 1.01 | S. cerevisiae deletion strains, locus YER016W, strain bim1, hits give low values 1.01 | S. cerevisiae deletion strains, locus YER111C, strain swi4, hits give low values 1.01 | S. cerevisiae deletion strains, locus YER155C, strain BEM2 (second series), hits give low values 0.928 | S. cerevisiae deletion strains, locus YFR010W, strain ubp6, hits give low values 0.995 | S. cerevisiae deletion strains, locus YGL167C, strain pmr1, hits give low values 1 | S. cerevisiae deletion strains, locus YGL173C, strain kem1, hits give low values 1.01 | S. cerevisiae deletion strains, locus YGL227W, strain vid30, hits give low values 1.02 | S. cerevisiae deletion strains, locus YGL240W, strain doc1, hits give low values 0.947 | S. cerevisiae deletion strains, locus YGL253W, strain hxk2, hits give low values 1 | S. cerevisiae deletion strains, locus YHR013C, strain ard1, hits give low values 1.07 | S. cerevisiae deletion strains, locus YHR027C, strain rpn1, hits give low values 1.01 | [2] 1.04 | S. cerevisiae deletion strains, locus YHR079C, strain IRE1, hits give low values 1.03 | S. cerevisiae deletion strains, locus YHR142W, strain chs7, hits give low values 0.961 | S. cerevisiae deletion strains, locus YJL092W, strain hpr5, hits give low values 1 | S. cerevisiae deletion strains, locus YJL095W, strain BCK1 (second series), hits give low values 1.01 | S. cerevisiae deletion strains, locus YJL095W, strain BCK1, hits give low values 0.985 | S. cerevisiae deletion strains, locus YJL115W, strain asf1, hits give low values 1 | S. cerevisiae deletion strains, locus YJL129C, strain trk1, hits give low values 0.973 | S. cerevisiae deletion strains, locus YJL154C, strain vps35, hits give low values 1.01 | S. cerevisiae deletion strains, locus YJL164C, strain tpk1, hits give low values 0.994 | S. cerevisiae deletion strains, locus YJL166W, strain qcr8, hits give low values 0.981 | [3] 1.01 | S. cerevisiae deletion strains, locus YJR066W, strain TOR1, hits give low values 0.969 | S. cerevisiae deletion strains, locus YKL160W, strain elf1, hits give low values 0.987 | S. cerevisiae deletion strains, locus YKR026C, strain gcn3, hits give low values 0.994 | S. cerevisiae deletion strains, locus YKR091W, strain srl3, hits give low values 1.01 | S. cerevisiae deletion strains, locus YLL001W, strain dnm1, hits give low values 1.02 | S. cerevisiae deletion strains, locus YLL026W, hits give low values 1.01 | S. cerevisiae deletion strains, locus YLL041C, strain sdh2, hits give low values 1 | S. cerevisiae deletion strains, locus YLR027C, strain aat2, hits give low values 1.01 | S. cerevisiae deletion strains, locus YLR113W, strain HOG1, hits give low values 0.98 | S. cerevisiae deletion strains, locus YLR221C, strain rsa3, hits give low values 0.983 | S. cerevisiae deletion strains, locus YLR258W, strain gsy2, hits give low values 1.01 | S. cerevisiae deletion strains, locus YLR262C, strain YPT6 (second series), hits give low values 0.884 | S. cerevisiae deletion strains, locus YLR320W, strain mms22, hits give low values 0.927 | S. cerevisiae deletion strains, locus YLR342W, strain FKS1, hits give low values 1.01 | S. cerevisiae deletion strains, locus YLR357W, strain rsc2, hits give low values 1.04 | S. cerevisiae deletion strains, locus YLR370C, strain arc18, hits give low values 1.01 | S. cerevisiae deletion strains, locus YLR384C, strain iki3, hits give low values 1.01 | S. cerevisiae deletion strains, locus YML120C, strain ndi1, hits give low values 0.986 | S. cerevisiae deletion strains, locus YMR058W, strain fet3, hits give low values 1.01 | S. cerevisiae deletion strains, locus YMR125W, strain sto1, hits give low values 1.04 | S. cerevisiae deletion strains, locus YMR129W, hits give low values 1.01 | S. cerevisiae deletion strains, locus YMR205C, strain PFK2, hits give low values 0.998 | S. cerevisiae deletion strains, locus YMR231W, strain pep5, hits give low values 1.01 | S. cerevisiae deletion strains, locus YNL183C, strain NPR1, hits give low values 0.949 | S. cerevisiae deletion strains, locus YNL209W, strain ssb2, hits give low values 1.01 | S. cerevisiae deletion strains, locus YNL248C, strain rpa49, hits give low values 0.953 | S. cerevisiae deletion strains, locus YNL322C, strain KRE1 (second series), hits give low values 1.01 | S. cerevisiae deletion strains, locus YNR049C, strain mso1, hits give low values 1.01 | S. cerevisiae deletion strains, locus YOR001W, strain rrp6, hits give low values 0.988 | S. cerevisiae deletion strains, locus YOR070C, strain gyp1, hits give low values 1 | S. cerevisiae deletion strains, locus YOR080W, strain dia2, hits give low values 1.01 | S. cerevisiae deletion strains, locus YOR083W, strain WHI5, hits give low values 0.982 | S. cerevisiae deletion strains, locus YOR106W, strain vam3, hits give low values 0.977 | S. cerevisiae deletion strains, locus YOR231W, strain MKK1, hits give low values 1.02 | S. cerevisiae deletion strains, locus YOR265W, strain rbl2, hits give low values 1.01 | S. cerevisiae deletion strains, locus YOR270C, strain vph1, hits give low values 0.952 | S. cerevisiae deletion strains, locus YOR290C, strain snf2, hits give low values 1 | S. cerevisiae deletion strains, locus YPL051W, strain arl3, hits give low values 0.973 | S. cerevisiae deletion strains, locus YPL078C, strain atp4, hits give low values 0.964 | S. cerevisiae deletion strains, locus YPL106C, strain sse1, hits give low values 1.01 | S. cerevisiae deletion strains, locus YPL240C, strain hsp82, hits give low values 1 | S. cerevisiae deletion strains, locus YPL256C, strain CLN2, hits give low values 1.02
active: S. cerevisiae deletion strains, locus YNL071W, strain lat1, hits give low values 0.906
